# A selection: hits, their analogues and other compounds. The true share with any hit is near 19%.
# IL-1B inflam inh: inhibitors of inflammasome signaling (IL-1 beta secretion) | THP-1 LPS/ATP IL-1B secretion, AlphaLISA, 16 h; stronger effect = lower value | 360,000 tested, 4.7% active | activity change, % at 57.5 µM; in the data active = activity change below about -50%; inconclusive = mostly about -30% to -49%
#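 THP-1 cells pretreated 1 hr with compounds (up to 57.5 uM final), then stimulated with LPS (250 ng/mL final) plus ATP (1.25 mM final); secreted IL-1B measured by AlphaLISA after 16 hr, decreased signal indicating inhibition.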
# Giardia killer: Giardia lamblia killing; Giardia lamblia trophozoite viability; activity change, % at 7.66 µM, hits read low; 340,000 tested, 0.15% active; AID 540267; in the data active = activity change below about -80%; inconclusive = between about -30% and that limit;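 note: parasites exposed to compound for two days anaerobically before the ATP read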
#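 Luminescent ATP signal served as the viability read-out, measured 15-30 min after adding ATP detection reagent to trophozoites that had been incubated with compounds for 48 hrs at 37 deg C anaerobically at 100 cells/well.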
# TDP1 block: blocks human tyrosyl-DNA phosphodiesterase 1; Q9NUW8; recombinant TDP1, AlphaScreen DNA substrate cleavage; Potency, µM (top dose mostly 130 µM), without a hit: at the top dose activity change, negative = inhibition, actives largely listed as inhibitors; 350,000 tested, 0.28% active; AID 485290; note: potency is the fitted concentration of half-maximal effect; nearly all actives have a fitted effect of over 40% in size
# Target sequence (Q9NUW8 whole entry, looked up): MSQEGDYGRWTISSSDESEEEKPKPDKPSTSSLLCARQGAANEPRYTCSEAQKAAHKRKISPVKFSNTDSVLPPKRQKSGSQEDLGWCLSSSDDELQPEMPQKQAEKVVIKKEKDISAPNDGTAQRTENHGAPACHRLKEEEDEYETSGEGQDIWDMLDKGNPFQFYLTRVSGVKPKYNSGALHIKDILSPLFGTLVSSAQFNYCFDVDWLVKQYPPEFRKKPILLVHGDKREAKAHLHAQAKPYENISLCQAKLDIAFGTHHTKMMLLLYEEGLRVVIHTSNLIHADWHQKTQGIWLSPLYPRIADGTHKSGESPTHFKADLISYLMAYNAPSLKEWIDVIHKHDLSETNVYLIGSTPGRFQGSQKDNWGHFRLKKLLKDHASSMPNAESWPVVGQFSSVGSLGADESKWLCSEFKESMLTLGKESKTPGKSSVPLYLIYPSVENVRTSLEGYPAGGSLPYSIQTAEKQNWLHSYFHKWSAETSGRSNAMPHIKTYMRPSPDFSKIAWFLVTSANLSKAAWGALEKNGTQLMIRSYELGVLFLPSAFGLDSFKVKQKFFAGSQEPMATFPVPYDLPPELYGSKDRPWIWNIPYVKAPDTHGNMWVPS
#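 Here, a 5' biotin and 3' phosphotyrosine-FITC DNA oligonucleotide reports Tdp1 activity: intact substrate bridges AlphaScreen beads, while cleavage leaves a 3' phosphate and drops signal. All incubations at room temperature.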
# DT40 TDP1 CPT: DT40-hTDP1 cell growth loss with CPT. chicken DT40 Tdp1-/-;hTDP1 cells + 20 nM CPT, ATP luminescence, 48 h. AID 686979. 420,000 tested, 12% active. Potency, µM (titrated, usually from 46.2 µM), for inactives: at the top dose activity change, negative = growth inhibition, hits mostly inhibitors; note: potency is the fitted concentration of half-maximal effect; nearly all actives have a fitted effect of over 55% in size
#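 Cell growth measured by CellTiter-Glo luminescence after a minimum 48 h, 37 C compound exposure with 20 nM CPT in Tdp1-knockout DT40 cells stably expressing hTDP1, seeded 400/well; qHTS titration format.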
# DT40 TDP1 no CPT: qHTS for Inhibitors of human tyrosyl-DNA phosphodiesterase 1 (TDP1): qHTS in cells in absence of CPT | 420,000 tested, 15% active | Potency, µM (highest dose often 46.2 µM), for the others: at the highest dose activity change, negative = growth inhibition, hits mostly inhibitors | DT40 Tdp1-/- hTDP1 cells, no CPT, ATP luminescence, 48 h; note: potency is the fitted concentration of half-maximal effect; nearly all actives have a fitted effect of over 55% in size
#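 Readout: luminescence from CellTiter-Glo after 30 min in the dark at RT. Cells: DT40 Tdp1-/- with stable hTDP1, 400/well. Exposure: compounds alone, ≥48 hr, 37 °C.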
# ELG1 repair inh: inhibitors of ELG1-dependent DNA repair in HEK293T cells; AID 504467; HEK293T ELG1-luciferase reporter, luminescence, 16 h; DNA damage induced by 5-fluorouridine; Potency, µM (highest dose often 46.1 µM), without a hit: at the highest dose activity change, negative = inhibition, most hits filed as inhibitors; 330,000 tested, 2.3% active; note: potency is the fitted concentration of half-maximal effect; nearly all actives have a fitted effect of over 55% in size
#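 Quantitative HTS, concentration-response format. 2,000 cells/well co-treated with 5-fluorouridine and compound, 16 hr in 5% CO2 at 37 °C; ONE-Glo luminescence read after 30 min.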
# Numbers without * were called inactive; u = inconclusive; x = not tested or not shown; ! = a repeat was not active; [ ] = remark or other dose. Unless noted, calls come from the whole dose curve; as a rule, active = well fitted curve in the direction sought with a large enough effect; inconclusive = small, poorly fitted or top-dose-only effect, or another doubt; inactive = no such curve, though single readings can be large; an effect the other way counts as inactive or inconclusive. % is set by controls: 0 for no effect and ±100 for the full control effect.
SMILES,IL-1B inflam inh,Giardia killer,TDP1 block,DT40 TDP1 CPT,DT40 TDP1 no CPT,ELG1 repair inh
CC(=O)N1N=C(c2ccc(C)cc2)OC1c1ccc(Br)cc1 (stereo unspecified),-69*,-11,-3%,5%,-29%,4%
COc1ccc(NC(=O)COC(=O)c2c(NC(C)=O)sc(C)c2C)cc1,3,x,x,u,u,x
COc1cccc(-c2nc3nc(C)cc(C)n3c2NCc2ccccc2)c1,12,x,x,u,12µM*,x
O=C(Nc1nnc(SCC(=O)N2CCCCC2)s1)c1c(F)cccc1F,-4,-9,2%,6%,-1%,3%
COc1ccc(-c2noc(CCC(=O)N3CCN(c4ccccc4C)CC3)n2)cc1,34,27,0%[56.1 µM],u,-17%,-30%
COc1cc(OC)c(N(C)S(=O)(=O)c2cccc(C(=O)OCC(=O)c3c[nH]c4ccccc34)c2)cc1Cl,13,5,7%,u,23µM*,21µM*
CCOC(=O)C1=C(C)OC(N)=C(C#N)C1c1cc(F)ccc1F (stereo unspecified),-66*,7,3%,u,u,u
CCCCC(=O)N(Cc1nc2sc(C)c(C)c2c(=O)[nH]1)C1CCCC1,-1,1,8%,-28%,u,21µM*
Cc1ccccc1CSc1cn(CC(=O)N2CCCCC2)c2ccccc12,x,x,5%,13µM*,16µM*,x
COc1ccc(CN2CCN(Cc3ccon3)CC2CCO)c(C)c1C (stereo unspecified),20,17,x,-10%,6%,-4%
Cc1ccc(NC(=O)c2cc3c(=O)n(Cc4cccnc4)ccc3nc2C)cc1F,x,x,3%,-12%,-19%,x
COc1ccc(CNC(=O)c2ccc3nc(C(C)C)oc3c2)cc1OC,x,x,2%,23µM*,u,x
Cn1cccc1CN1CCC[C@]2(N[C@H](c3ccc(C(F)(F)F)cc3)[C@@H]3C(=O)N(Cc4ccccc4)C(=O)[C@@H]32)C1=O,u,x,x,-15%,-22%,x
COc1cccc2cc(-c3csc(-c4ccc(Cl)cc4)n3)c(=O)oc12,x,x,-1%,-9%,-5%,x
CCOC(=O)C1=C(CC)Nc2ccccc2N=C1NC(=O)c1ccc(C)c(S(=O)(=O)N2CCOCC2)c1,-10,11,-4%,16µM*,u,u
Cc1cc(NC(=O)CN2C(=O)c3cccnc3Sc3ccccc32)ccc1Br,x,x,3%,u,23µM*,x
CC(=O)Nc1ccc(N2CCCCC2)c(C(=O)Nc2cccc(C)c2)c1,-6,-12,-2%,u,9.2µM*,u
O=C(c1ccccc1)N1CCN(C(=S)NCc2ccco2)CC1,-11,12,0%,17%,-13%,u
CCCn1c2ccccc2c2cnn(CC(=O)N3CCOCC3)c(=O)c21,19,-11,3%,-20%,u,-3%
CCC(=O)Nc1ccccc1C(=O)OCc1ccc(C(=O)c2ccccc2)cc1,7,-18,-8%,21µM*,u,19%
CCCCC(=O)Nc1sc(C(=O)N(CC)CC)c(C)c1C(=O)OC,0,-20,-2%,u,18µM*,u
COc1ccc(OC)c(S(=O)(=O)Nc2ccc(C(N)=O)cc2)c1,2,-17,4%,-29%,-13%,0%
C=CCNc1nc(Nc2ccc(OC)cc2OC)nc(OCC)n1,6,-6,4%,16µM*,u,u
CCOC(=O)C[C@H]1c2cc(F)ccc2S(=O)(=O)N1Cc1cc(OC)c(OC)c(OC)c1,x,x,x,10µM*,11µM*,x

# Screening data: PubChem BioAssay, National Center for Advancing Translational Sciences (NCATS)
